# According to the supplement of paper PMC8728848:
# Only a selection was taken, and the strongest signals are over-represented in it overall.
# Columns and labels:
# Experiment in all cases: glycan array binding signal (z-score within array); higher = stronger binding
# Conditions in all cases: glycan notation: IUPAC condensed, linker removed
# [1] = target: GlcA3S(b1-3)Gal(b1-4)GlcNAc(b1-2)Man
# Method in brief: (§1)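 Columns mapping to the same glycan were averaged after glycan names were converted to IUPAC-condensed notation. The data come from 3228 arrays in the Consortium for Functional Glycomics database, limited to those with an available protein sequence. Binding is reported as a within-array Z-score averaged across arrays of one protein sequence and across linkers.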
# [2] = target: GlcA3S(b1-3)Gal(b1-4)GlcNAc(b1-3)Gal(b1-4)Glc
# Method in brief: as §1
# [3] = target: GlcNAc(b1-2)[GlcNAc(b1-4)]Man(a1-3)[GlcNAc(b1-4)][GlcNAc(b1-2)Man(a1-6)]Man(b1-4)GlcNAc(b1-4)GlcNAc
# Method in brief: as §1
# [4] = target: GlcNAc(b1-3)Gal(b1-4)GlcNAc(b1-3)Gal(b1-4)GlcNAc(b1-2)Man(a1-3)[GlcNAc(b1-3)Gal(b1-4)GlcNAc(b1-3)Gal(b1-4)GlcNAc(b1-2)Man(a1-6)]Man(b1-4)GlcNAc(b1-4)[Fuc(a1-6)]GlcNAc
# Method in brief: as §1
# [5] = target: GlcNAc(b1-3)Gal(b1-4)GlcNAc(b1-6)[Gal(b1-3)]GalNAc
# Method in brief: as §1
# [6] = target: GlcNAc(b1-3)Gal(b1-4)GlcNAc(b1-6)[GlcNAc(b1-3)]Gal(b1-4)GlcNAc
# Method in brief: as §1
# [7] = target: Man(a1-2)Man(a1-2)Man(a1-3)Man
# Method in brief: as §1
# [8] = target: Man(a1-2)Man(a1-2)Man(a1-6)[Man(a1-3)]Man
# Method in brief: as §1
# [9] = target: Man(a1-2)Man(a1-3)[Man(a1-2)Man(a1-6)]Man(a1-6)[Man(a1-2)Man(a1-2)Man(a1-3)]Man(b1-4)GlcNAc(b1-4)GlcNAc
# Method in brief: as §1
# [10] = target: Man(a1-2)Man(a1-6)[Man(a1-3)]Man(a1-6)[Man(a1-2)Man(a1-2)Man(a1-3)]Man
# Method in brief: as §1
# [11] = target: Man(a1-3)[Man(a1-6)]Man(a1-6)[Man(a1-2)Man(a1-3)]Man(b1-4)GlcNAc(b1-4)GlcNAc
# Method in brief: as §1
# [12] = target: Neu5Ac(a2-3)Gal(b1-3)GlcNAc(b1-3)GalNAc
# Method in brief: as §1
# [13] = target: Neu5Ac(a2-3)Gal(b1-3)[GlcNAc(b1-6)]GalNAc
# Method in brief: as §1
# [14] = target: Neu5Ac(a2-3)Gal(b1-4)GlcNAc(b1-2)Man(a1-3)[Neu5Ac(a2-3)Gal(b1-4)GlcNAc(b1-2)Man(a1-6)]Man(b1-4)GlcNAc(b1-4)[Fuc(a1-6)]GlcNAc
# Method in brief: as §1
# [15] = target: Neu5Ac(a2-3)Gal(b1-4)GlcNAc(b1-2)[Neu5Ac(a2-3)Gal(b1-4)GlcNAc(b1-4)]Man(a1-3)[GlcNAc(b1-4)][Neu5Ac(a2-3)Gal(b1-4)GlcNAc(b1-2)[Neu5Ac(a2-3)Gal(b1-4)GlcNAc(b1-6)]Man(a1-6)]Man(b1-4)GlcNAc(b1-4)GlcNAc
# Method in brief: as §1
# [16] = target: Neu5Ac(a2-3)Gal(b1-4)GlcNAc(b1-3)Gal(b1-4)GlcNAc(b1-3)Gal(b1-4)GlcNAc(b1-2)Man(a1-3)[Neu5Ac(a2-3)Gal(b1-4)GlcNAc(b1-3)Gal(b1-4)GlcNAc(b1-3)Gal(b1-4)GlcNAc(b1-2)Man(a1-6)]GalNAc
# Method in brief: as §1
# [17] = target: Neu5Ac(a2-3)Gal(b1-4)GlcNAc(b1-3)Gal(b1-4)GlcNAc(b1-3)GalNAc
# Method in brief: as §1
# [18] = target: Neu5Ac(a2-3)Gal(b1-4)GlcNAc(b1-3)GalNAc
# Method in brief: as §1
# [19] = target: Neu5Ac(a2-3)Gal(b1-4)[Fuc(a1-3)]GlcNAc
# Method in brief: as §1
# [20] = target: Neu5Ac(a2-3)Gal(b1-4)[Fuc(a1-3)]GlcNAc(b1-3)Gal(b1-4)GlcNAc
# Method in brief: as §1
# [21] = target: Neu5Ac(a2-3)Gal(b1-4)[Fuc(a1-3)]GlcNAc(b1-6)[Gal(b1-3)]GalNAc
# Method in brief: as §1
# [22] = target: Neu5Ac(a2-3)Gal(b1-4)[Fuc(a1-3)]GlcNAc(b1-6)[Neu5Ac(a2-3)Gal(b1-3)]GalNAc
# Method in brief: as §1
# [23] = target: Neu5Ac(a2-3)Gal(b1-4)[Fuc(a1-3)]GlcNAc6S
# Method in brief: as §1
# [24] = target: Neu5Ac(a2-3)[GalNAc(b1-4)]Gal(b1-4)GlcNAc(b1-3)GalNAc
# Method in brief: as §1
# [25] = target: Neu5Ac(a2-6)Gal(b1-4)GlcNAc(b1-2)Man(a1-3)Man(b1-4)GlcNAc(b1-4)GlcNAc
# Method in brief: as §1
# [26] = target: Neu5Ac(a2-6)Gal(b1-4)GlcNAc(b1-2)Man(a1-3)[Gal(b1-4)GlcNAc(b1-2)Man(a1-6)]Man(b1-4)GlcNAc(b1-4)GlcNAc
# Method in brief: as §1
# [27] = target: Neu5Ac(a2-6)Gal(b1-4)GlcNAc(b1-2)Man(a1-3)[GlcNAc(b1-2)Man(a1-6)]Man(b1-4)GlcNAc(b1-4)GlcNAc
# Method in brief: as §1
# [28] = target: Neu5Ac(a2-6)Gal(b1-4)GlcNAc(b1-2)Man(a1-6)[GlcNAc(b1-2)Man(a1-3)]Man(b1-4)GlcNAc(b1-4)GlcNAc
# Method in brief: as §1
# [29] = target: Neu5Ac(a2-6)Gal(b1-4)GlcNAc(b1-3)Gal(b1-4)GlcNAc(b1-3)Gal(b1-4)GlcNAc(b1-2)Man(a1-3)[Neu5Ac(a2-6)Gal(b1-4)GlcNAc(b1-3)Gal(b1-4)GlcNAc(b1-3)Gal(b1-4)GlcNAc(b1-2)Man(a1-6)]GalNAc
# Method in brief: as §1
# [30] = target: Neu5Ac(a2-8)Neu5Ac(a2-3)[GalNAc(b1-4)]Gal(b1-4)Glc
# Method in brief: as §1
# Neu5Gc(a2-3)Gal(b1-4)Glc = target: Neu5Gc(a2-3)Gal(b1-4)Glc
# Method in brief: as §1
binder,measurement,setting,value
"Actd5 (Actinidia), P84527 (protein) ISSCNGPCRDLNDCDGQLICIKGKCNDDPQVGTHICRGTTHSHQPGGCKPSGTLTCRGKSYPTYDCSPPVTSSTPAKLTNNDFSEGGDDGGPSECDESYHNNNERIVALSTGWYNGGSRCGKMIRITASNGKSVSAKVVDECDSRHGCDKEHAGQPPCRNNIVDGSNAVWSALGLDKNVGVVDITWSMA",glycan array binding signal (z-score),[1],-0.597
same,glycan array binding signal (z-score),[2],-0.788
same,glycan array binding signal (z-score),[3],-0.558
same,glycan array binding signal (z-score),[4],3.06
same,glycan array binding signal (z-score),[5],-0.776
same,glycan array binding signal (z-score),[6],0.458
same,glycan array binding signal (z-score),[7],0.687
same,glycan array binding signal (z-score),[8],6.66
same,glycan array binding signal (z-score),[9],4.17
same,glycan array binding signal (z-score),[10],3.42
same,glycan array binding signal (z-score),[11],5.03
same,glycan array binding signal (z-score),[12],-0.064
same,glycan array binding signal (z-score),[13],-0.32
same,glycan array binding signal (z-score),[14],-0.173
same,glycan array binding signal (z-score),[15],-0.296
same,glycan array binding signal (z-score),[16],5.66
same,glycan array binding signal (z-score),[17],-0.279
same,glycan array binding signal (z-score),[18],0.374
same,glycan array binding signal (z-score),[19],-0.42
same,glycan array binding signal (z-score),[20],0.65
same,glycan array binding signal (z-score),[21],1.5
same,glycan array binding signal (z-score),[22],-0.33
same,glycan array binding signal (z-score),[23],-0.958
same,glycan array binding signal (z-score),[24],0.22
same,glycan array binding signal (z-score),[25],-0.071
same,glycan array binding signal (z-score),[26],-0.093
same,glycan array binding signal (z-score),[27],-0.252
same,glycan array binding signal (z-score),[28],-0.496
same,glycan array binding signal (z-score),[29],3.79
same,glycan array binding signal (z-score),[30],-0.363
same,glycan array binding signal (z-score),Neu5Gc(a2-3)Gal(b1-4)Glc,0.046
